KCNQ2 enhance = potentiators of rat KCNQ2 potassium channel; CHO-K1 KCNQ2, FluxOR thallium flux fluorescence; stronger effect = higher value; B-score at 10 µM; 0.54% of 310,000 active; AID 2239;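 active = fluorescence ratio B-score at least 3 SD of library B-scores, with initial fluorescence B-score within 3 of them, cut at about 5.3 in these data; same plate scores as AID 2156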;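 note: B-score of peak minus minimum over baseline fluorescence ratio after K+ and Tl+ stimulus; positive B-score means potentiation of KCNQ2 with more thallium influx and brighter signal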
KCNQ2 block = inhibitors of rat KCNQ2 potassium channel; 1.1% of 310,000 active; O88943; B-score at 10 µM; CHO-K1 KCNQ2, FluxOR thallium flux, 20 min; stronger effect = lower value;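 active = fluorescence ratio B-score at most minus 3 library SDs, with starting brightness B-score within 2 library SDs, cut at about -5.5 in these data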
Kir21 confirm = confirmation of mouse Kir2.1 potassium channel inhibitors; shares compounds with KCNQ2 enhance; Kir2.1-expressing cells, FluxOR thallium flux fluorescence; stronger effect = lower value; Tl flux remaining, % of negative control (stronger effect = lower value), % at 10 µM; 41% of 2,300 active; AID 2032;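 active = Primary-screen hit whose thallium flux fell at least 3 control SD below untreated wells in both duplicates, with normal baseline fluorescence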;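 note: 0% = blank wells without stimulus and 100% = stimulated no-compound controls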
Target sequence (P35561 whole entry, looked up): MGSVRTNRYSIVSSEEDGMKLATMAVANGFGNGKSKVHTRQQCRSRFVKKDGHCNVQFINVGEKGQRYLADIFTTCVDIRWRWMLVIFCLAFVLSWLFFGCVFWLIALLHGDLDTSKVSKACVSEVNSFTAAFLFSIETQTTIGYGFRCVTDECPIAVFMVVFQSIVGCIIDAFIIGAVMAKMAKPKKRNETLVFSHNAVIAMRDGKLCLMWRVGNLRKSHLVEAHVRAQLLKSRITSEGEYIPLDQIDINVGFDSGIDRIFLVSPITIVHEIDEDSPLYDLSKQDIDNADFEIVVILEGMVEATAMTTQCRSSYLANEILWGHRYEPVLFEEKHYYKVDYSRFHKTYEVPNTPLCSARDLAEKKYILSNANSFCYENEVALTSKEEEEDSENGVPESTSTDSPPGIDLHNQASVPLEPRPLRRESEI
HEK293 ctr = alters thallium flux in parental HEK293 cells, Kir2.1 counter-screen; shares compounds with KCNQ2 enhance; 19% of 2,300 active; FluxOR signal as % of negative control (100 = no effect), % at 10 µM; FluxOR thallium flux fluorescence; 0% = unstimulated blank wells; AID 2105;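 active = dye signal at least 3 control SD above or below untreated wells in both duplicates, raw fluorescence within 3, either direction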;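 note: percent is based on the flux ratio of peak minus minimum fluorescence over baseline F0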
CHO-K1 ctr = alters thallium flux in parental CHO-K1 cells, KCNQ2 counter-screen | shares compounds with KCNQ2 enhance | FluxOR thallium flux fluorescence; zero = vehicle mean+3SD, 100% = vehicle-minus-blank window | activity increase over 3SD of controls, % at 10 µM | 43% of 1,200 active | AID 2282;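 active = signal rise of at least 3 SD above the untreated control mean, in both duplicate wells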;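 note: counter screen of KCNQ2 potentiator hits so any rise reflects channel-independent effects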
KCNQ1 sel pot = selectivity of KCNQ2 potentiators: effect on human KCNQ1 | shares compounds with KCNQ2 enhance | CHO KCNQ1 stable, FluxOR thallium flux fluorescence; beyond 3SD, as % of vehicle-control signal | activation over 3SD threshold, % at 10 µM | 28% of 1,200 active;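 active = fluorescence ratio rise of at least 3 SD of vehicle wells above their mean, in both replicate wells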;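 note: 0% = vehicle mean plus 3 SD and 100% = vehicle minus unstimulated blank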
KCNQ2 pot confirm = rat KCNQ2 channel potentiator confirmation; shares compounds with KCNQ2 enhance; CHO-KCNQ2 cells, FluxOR thallium flux fluorescence; potentiation, less the hit threshold, % at 10 µM; 68% of 1,200 active;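 active = fluorescence ratio rising 3 SD or more over the vehicle control mean in both replicates, plus primary screen hit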;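 note: peak minus minimum thallium fluorescence divided by baseline after K/Tl stimulus; 0% = vehicle mean plus 3 SD and 100% = vehicle minus unstimulated blank difference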
Kir2-1 sel = selectivity of KCNQ2 potentiators: effect on mouse Kir2.1; AID 2345; shares compounds with KCNQ2 enhance; 2% of 1,200 active; HEK293 Kir2.1, FluxOR thallium flux fluorescence; activity over 3SD threshold, % at 10 µM;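 active = fluorescence ratio rise of at least 3 SD above the vehicle-control mean, seen in both replicates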;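 note: 0% = vehicle mean plus 3 SD and 100% = vehicle minus no-stimulus blank window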
KCNQ2 W236L MoA = rat KCNQ2 W236L mutant potentiation by KCNQ2 potentiators; 10% of 940 active; current increase over 3SD of negative controls (%), stronger effect = higher value, % at 25 µM; CHO KCNQ2-W236L, automated patch clamp current; shares compounds with KCNQ2 enhance;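 active = current increase at least 3 SD of the untreated controls above them in both duplicate recordings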
Numbers without * were called inactive; i = inactive; / = no result shown. Compounds with a hit are over-represented: about 1.6% of the library has one in this group of screens.

SMILES	KCNQ2 enhance	KCNQ2 block	Kir21 confirm	HEK293 ctr	others
O=C(Nc1cc(Cl)ccc1N1CCOCC1)c1cccnc1Cl	/	i	/	/
Cc1ccccc1C(=O)NNC(=S)NC(=O)c1ccc(Cl)cc1Cl	1.93	i	/	/
O=C(NCN1CCOCC1)c1cnccn1	/	i	/	/
COc1cc(-c2nnc(SCC(=O)N3c4ccccc4Sc4ccccc43)o2)cc(OC)c1OC	/	i	/	/
COc1ccc(-n2c(-c3ccc(Br)cc3)c[n+]3c2CCc2ccccc2-3)cc1	/	i	59.5%*	74.0%*
CC(Sc1nnc(Nc2ccccc2)s1)C(=O)NC1CCCc2ccccc21 (centres undefined)	/	i	/	/
CCc1ccc(S(=O)(=O)NCc2csc(-c3ccccc3)n2)s1	/	i	49.0%*	i
COc1ccc(Br)cc1S(=O)(=O)Nc1ncn[nH]1	0.26	i	/	/
O=C(O)CCNC(=S)Nc1cccc(F)c1	1.24	i	/	/
COc1cc(/C=C/c2ccc3cccc(O)c3n2)c(Br)cc1O	6.37*	i	i	71.0%*	CHO-K1 ctr=5.7*;KCNQ1 sel pot=-12.1;KCNQ2 pot confirm=-19.3;Kir2-1 sel=-39.9
[O-]/C(=C(\C(=S)Nc1ccc(SC(F)F)cc1)[n+]1cccc(CO)c1)c1ccc(Cl)s1	/	i	/	/
CCc1nc(OCC(=O)c2ccccc2)c(C#N)c2c1COC(C)(C)C2	9.58*	i	i	i	CHO-K1 ctr=57.0*;KCNQ1 sel pot=-5.9;KCNQ2 pot confirm=20.5*;Kir2-1 sel=-47.5;KCNQ2 W236L MoA=i
Cc1ccc(CC(=O)NCC2CCCCC2)cc1	7.49*	i	i	i	CHO-K1 ctr=46.8*;KCNQ1 sel pot=-25.9;KCNQ2 pot confirm=-10.8;Kir2-1 sel=-23.1
CCC(C)(C)n1nnnc1C(c1cc2cccc(C)c2[nH]c1=O)N1CCCC1 (centres undefined)	/	i	/	/
COc1ccc(C(=O)Nc2c(N)nc[nH]c2=O)cc1	1.47	i	/	/
Cc1ccc2[nH]c(C(=O)NCCN3CCCC3)cc2c1	/	i	/	/
CSC(=S)N/N=C/c1ccc(N(C)C)cc1	1.25	i	/	/
COc1cc(/C=C2\SC(=S)NC2=O)ccc1OS(=O)(=O)c1ccccc1	40.9*	i	i	i	CHO-K1 ctr=-7.3;KCNQ1 sel pot=-12.4;KCNQ2 pot confirm=91.1*;Kir2-1 sel=-43.6;KCNQ2 W236L MoA=i
FC(F)(F)c1ccc(Cl)c(N/N=C/c2ccc(N3CCOCC3)s2)c1	0.3	i	/	/
CCOc1ccc2[nH]c(=O)c(C(c3nnnn3C3CCCCC3)N3CCN(CC)CC3)cc2c1 (centres undefined)	0.77	i	/	/
COc1ccccc1C(=O)NC(CCSC)C(=O)OC(C)C(N)=O (centres undefined)	1.42	i	/	/
Cc1sc2nc(C(C)C)nc(SCC(=O)N3CCOCC3)c2c1C	12.2*	i	i	i	CHO-K1 ctr=5.3*;KCNQ1 sel pot=-17.6;KCNQ2 pot confirm=34.3*;Kir2-1 sel=-38.1;KCNQ2 W236L MoA=i
Cc1cccc(C)c1OCC(=O)N/N=C/c1cccnc1	/	i	/	/
CC1=NN(C(=O)c2ccccc2Cl)C(O)(c2cccnc2)C1 (centres undefined)	3.72	i	/	/
Cc1ccccc1CC(=O)NC1CCCc2ccccc21 (centres undefined)	/	i	/	/
SMILES	KCNQ2 enhance	KCNQ2 block	Kir21 confirm	HEK293 ctr	others
CCn1c(CSCc2ccc(F)cc2)nnc1SCC(=O)NCc1ccccc1	/	i	/	/
CCC(C)c1ccccc1N=Cc1ccc2c(c1)OCO2 (centres undefined)	/	i	/	/
O=C(CN1C(=O)CSc2ccc(S(=O)(=O)N3CCCCC3)cc21)NCc1ccccc1	/	i	/	/
Cc1ccc(OCC(O)Cn2c(=N)n(Cc3ccccc3)c3ccccc32)cc1 (centres undefined)	/	i	37.5%*	i
CN(C)Cc1c(O)ccc2oc(Cc3ccccc3)cc12	0.02	i	42.5%*	i
CCCCSCCCNC(=O)Nc1cccc(OC)c1	8.63*	i	i	i	CHO-K1 ctr=-13.9;KCNQ1 sel pot=-16.4;KCNQ2 pot confirm=14.8*;Kir2-1 sel=-35.6;KCNQ2 W236L MoA=i
Cc1ccc([N+](=O)[O-])cc1S(=O)(=O)NCC1COc2ccccc2O1 (centres undefined)	/	i	73.0%*	i
O=C(O)c1cc(N/N=C/c2cccc3ccccc23)ccc1Cl	1.82	i	/	/
COc1ccc(CCN2CCCC(CN(C)Cc3cc(OC)c(OC)c(OC)c3)C2)cc1 (centres undefined)	0.93	i	/	/
Cc1cccc(-c2nc(CN3CCCC(C(=O)NC4CCCCC4)C3)c(C)o2)c1 (centres undefined)	/	i	/	/
CCOc1ccc2[nH]c(=O)c(CN(CC3COCCO3)C(=O)c3ccc(C)cc3)cc2c1 (centres undefined)	0.44	i	/	/
N#CCSc1nc2c(c(=O)n1Cc1ccco1)C1(CCCC1)Cc1ccccc1-2	/	i	/	/
COc1cc(CNCc2ccccn2)ccc1OCc1ccc(Cl)cc1	1.27	i	/	/
O=C(NC(=S)N1CCc2ccccc21)c1ccc(Br)o1	9.81*	i	i	399.0%*	CHO-K1 ctr=-8.6;KCNQ1 sel pot=47.9*;KCNQ2 pot confirm=75.4*;Kir2-1 sel=-15.2;KCNQ2 W236L MoA=i
CS(=O)(=O)N(CC(=O)N1CCc2ccccc2C1)Cc1ccc(F)cc1	/	i	/	/
CCOc1cc(CNCc2ccncc2)cc(Br)c1OCc1ccc(F)cc1	/	i	i	i
CCOC(=O)Cn1c(=N)n(CCOc2ccc3ccccc3c2)c2ccccc21	/	i	27.5%*	i
COC(=O)C(C)NC(=O)C1CCCN1C(=O)CNC(=O)OCc1ccccc1 (centres undefined)	/	i	/	/
CCN1CCN(C(=O)c2ccc3c(c2)c(C)c(C)n3Cc2ccccc2)CC1	/	i	/	/
Cc1cccc(C)c1NC(=O)c1ccc(-n2cnnn2)cc1	13.2*	i	i	i	CHO-K1 ctr=-6.9;KCNQ1 sel pot=-15.0;KCNQ2 pot confirm=-21.6;Kir2-1 sel=-36.9
COC(=O)CC1COc2ccccc2N1C(=O)c1ccc(Br)cc1 (centres undefined)	/	i	/	/
COc1cc(NC(=O)NNC(=O)c2cc3occc3n2C)cc(OC)c1OC	/	i	/	/
COc1cc(C)c(C(=O)Oc2cc(C)c(C(=O)O)c(O)c2)c(O)c1	7.01*	i	i	i	CHO-K1 ctr=45.2*;KCNQ1 sel pot=-11.4;KCNQ2 pot confirm=13.9*;Kir2-1 sel=-22.3;KCNQ2 W236L MoA=21.3%*

High-throughput results: PubChem, Johns Hopkins Ion Channel Center
